{
  "source": "PubChem BioAssay (Tox21)",
  "note": "Records with an inconclusive call do not appear. Unmarked numbers belong to inactive results. The call rests on the fitted dose curve.",
  "data": [
    {"target": "Beta-2 adrenergic receptor (Homo sapiens) (UniProt P07550)", "sequence (P07550 whole entry, looked up)": "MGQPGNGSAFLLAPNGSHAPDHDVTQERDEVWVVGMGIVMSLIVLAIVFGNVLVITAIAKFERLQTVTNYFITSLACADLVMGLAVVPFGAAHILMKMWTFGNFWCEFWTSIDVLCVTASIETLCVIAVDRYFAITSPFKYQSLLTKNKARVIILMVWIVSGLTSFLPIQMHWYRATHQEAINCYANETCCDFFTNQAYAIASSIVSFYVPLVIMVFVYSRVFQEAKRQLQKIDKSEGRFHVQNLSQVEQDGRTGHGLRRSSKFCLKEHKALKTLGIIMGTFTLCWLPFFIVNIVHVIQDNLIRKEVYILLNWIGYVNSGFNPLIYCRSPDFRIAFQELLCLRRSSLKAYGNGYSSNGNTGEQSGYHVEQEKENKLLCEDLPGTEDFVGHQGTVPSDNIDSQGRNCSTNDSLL", "experiment": "Adrenergic beta2 receptor (ADRB2) small molecule agonists, cell-based qHTS assay (AID 1963593); further: on the % scale 0 is the no-effect control and ±100 the full control effect", "conditions": "CHO-ADRB2 cells, cAMP HTRF, 30 min; series mostly up to 92.4 µM; activation: at the top concentration", "text": "National Center for Advancing Translational Sciences [NCATS]\nDivision of Preclinical Innovation [DPI]\nU.S. Environmental Protection Agency [EPA]\nNational Institutes of Environmental Health Sciences [NIEHS]\nNational Toxicology Program [NTP]\nU.S. Food and Drug Administration [FDA]\nBeta adrenergic receptors (Beta-ARs) belong to the G-protein coupled receptor (GPCR) superfamily, includes three subtypes - beta1, beta2, and beta3. Beta1-AR is the predominant receptor subtype expressed in the heart, and beta2-AR is expressed in the kidney, lung, blood vessel and in the heart, and beta3 is found in the adipocytes. Beta1 and 2 ARs couple to Gs protein and elevate cyclic adenosine mono phosphate (cAMP), which activates protein kinase A and leads to the downstream signaling responsible for the physiological actions. Beta-AR agonists or antagonists are the most prescribed therapeutic agents for heart failure and asthma, and these were one of the first target receptors for the rational drug design. Tox21 10K compound library was screened using the cAMP-Gs dynamic assay (Cisbio Bioassays, Shelton, CT) to identify agonists/antagonists of the Gs-coupled human adrenergic, beta2 receptor (ADRB2) in the CHO-ADRB2 cell line (Codex BioSolutions, Inc. Gaithersburg, MD), which stably over-expresses ADRB2. The principle of cAMP-Gs dynamic assay is based on HTRF technology, which facilitates the fluorescence resonance energy transfer (FRET) between donor Europium cryptate and acceptor d2-labeled cAMP. The cAMP generated within cells competes with the red acceptor, d2-labled cAMP, for binding to the monoclonal anti-cAMP-cryptate (Europium donor). An increase in intracellular cAMP leads to the disruption of FRET signal, and the signal is inversely proportional to the cAMP concentration. Isoproterenol HCl (Sigma-Aldrich, St. Louis, MO) was used as a positive control in the screening.\nTox21 Assay Protocol Summary:\nCHO-ADRB2 cells were dispensed at 1,000/well in 4uL assay medium into white/solid 1536-well plates (Greiner Bio-One North America Inc., Monroe, NC) using a Multidrop Combi dispenser (ThermoFisher Scientific, Waltham, MA). The assay plates were incubated at 37C and 5% CO2 for an overnight (18-20hr). Then positive control and test compounds dissolved in DMSO were transferred to the assay plates at 23nL using a Pintool station (Wako, San Diego, CA). Following the compound and positive control transfer, 1uL stimulation mix containing 100uM IBMX and 25uM Ro-20-1724 was added to each well of the assay plates using BioRAPTR Flying Reagent Dispenser (FRD, Beckman Coulter, Brea, CA). The assay plates were incubated at room temperature for 0.5hr. Then 2.5ul each d2-labled cAMP and anti-cAMP-cryptate solutions were added separately to each well of the assay plates using an FRD and the assay plates were incubated at room temperature for 1hr.", "values": [
      {"molecule": "CC(=O)C(Cl)C(=O)N(C)C", "note": "(stereo not given)", "activation": "18.8%"},
      {"molecule": "Clc1ccc(C2(Cn3cncn3)CC(Br)CO2)c(Cl)c1", "note": "(stereo not given)", "activation": "-6.22%"},
      {"molecule": "C=CCC1([C@H](C)CCC)C(=O)NC(=O)NC1=O", "activation": "2.16%"},
      {"molecule": "COc1cc(C=O)cc2c1[C@H](COC(N)=O)[C@]1(OC(C)=O)ON2C[C@H]2[C@@H]1N2C(C)=O", "activation": "-13.4%"},
      {"molecule": "COP(N)(=S)Oc1ccccc1C(=O)OC(C)C", "note": "(stereo not given)", "activation": "6.61%"},
      {"molecule": "Nc1n[nH]c(N)n1", "activation": "34.5%"},
      {"molecule": "O=P(O)(O)c1ccccc1", "activation": "2.8%"},
      {"molecule": "C=CCOC(=O)C(C)(C)OC(=O)c1cc(-n2c(=O)cc(C(F)(F)F)n(C)c2=O)ccc1Cl", "activation": "-15.8%"},
      {"molecule": "Nc1ccc2c(c1)Cc1ccccc1-2", "activation": "-35.8%"},
      {"molecule": "COc1ccc(Cc2nccc3cc(OC)c(OC)cc23)cc1OC", "activation": "16.6% [at 42.5 µM]"},
      {"molecule": "CC(C)CCCCCCCOC(=O)c1ccccc1C(=O)OCCCCCCCC(C)C", "activation": "-5.18%"},
      {"molecule": "C=CCN1CC[C@]23c4c5ccc(O)c4O[C@H]2C(=O)CC[C@@]3(O)[C@H]1C5", "activation": "2.21% [at 42.5 µM]"},
      {"molecule": "CCC1CCC(=O)O1", "note": "(stereo not given)", "activation": "8.96%"},
      {"molecule": "CC(C)[N+](=O)[O-]", "activation": "-1.95%"},
      {"molecule": "CCOC(=O)CCN(SN(C)C(=O)Oc1cccc2c1OC(C)(C)C2)C(C)C", "activation": "11.8%"},
      {"molecule": "CCOc1cc(OP(=S)(OC)OC)nc(CC)n1", "activation": "15.7%"},
      {"molecule": "CN(C)C(=O)Oc1cc(OC(=O)N(C)C)cc(C(O)CNC(C)(C)C)c1", "note": "(stereo not given)", "activation": "12.7% [at 42.5 µM]"},
      {"molecule": "CCC1(C2=NCCN2)Cc2ccccc2O1", "note": "(stereo not given)", "activation": "5.21% [at 42.5 µM]"},
      {"molecule": "CCOC(=O)NC(=S)Nc1ccccc1NC(=S)NC(=O)OCC", "activation": "-28.6%"},
      {"molecule": "C=C(C)[C@H]1CN[C@H](C(=O)O)[C@H]1CC(=O)O", "activation": "2.88% [at 42.5 µM]"},
      {"molecule": "NCC1(CC(=O)O)CCCCC1", "activation": "-6.96% [at 42.5 µM]"},
      {"molecule": "O=C(O)[C@H](O)[C@@H](O)C(=O)O", "activation": "-6.11%"},
      {"molecule": "CC(C)(C)c1ccc(CSc2cnn(C(C)(C)C)c(=O)c2Cl)cc1", "activation": "9.35%"},
      {"molecule": "[Cl][Sb]([Cl])[Cl]", "activation": "6.66%"},
      {"molecule": "Nc1c(Cl)c(F)nc(OCC(=O)O)c1Cl", "activation": "0.978%"},
      {"molecule": "ClCc1ccccc1Cl", "activation": "7.13%"},
      {"molecule": "c1ccc(OCC2CO2)cc1", "note": "(stereo not given)", "activation": "12.8%"},
      {"molecule": "CC(C)(C)OC(=O)c1ncn2c1[C@@H]1CCCN1C(=O)c1c(Br)cccc1-2", "activation": "-15.7% [at 42.5 µM]"},
      {"molecule": "CN(C)CCc1c[nH]c2ccccc12", "activation": "10.3%"},
      {"molecule": "CC(C)COP(=O)(OCC(C)C)OCC(C)C", "activation": "14.7%"},
      {"molecule": "CC(C)CP(=S)(S)CC(C)C", "activation": "2.63%"},
      {"molecule": "N#Cc1cc(I)c(O)c(I)c1", "activation": "-4.8%"},
      {"molecule": "COc1cccc2c1C(=O)c1c(O)c3c(c(O)c1C2=O)C[C@@](O)(C(=O)CO)CC3OC1CC(N2CCOC(OC)C2)C(O)C(C)O1", "note": "(stereo not given in full)", "activation": "-9.09% [at 42.5 µM]"},
      {"molecule": "CCC1COC(Cn2cncn2)(c2ccc(Cl)cc2Cl)O1", "note": "(stereo not given)", "activation": "-19.8%"},
      {"molecule": "CC(Cl)(Cl)[N+](=O)[O-]", "activation": "26.1%"},
      {"molecule": "O=C(O)COc1ccc(Cl)cc1", "activation": "-0.645%"},
      {"molecule": "CCn1cc[n+](C)c1", "note": "(tested in a mixture with another compound)", "activation": "16.9%"},
      {"molecule": "CC(=O)[C@H]1CC[C@H]2[C@@H]3CC[C@H]4C[C@H](O)CC[C@]4(C)[C@H]3C(=O)C[C@]12C", "activation": "-14.2% [at 42.5 µM]"},
      {"molecule": "COP(=O)(OC)OC(Br)C(Cl)(Cl)Br", "note": "(stereo not given)", "activation": "23.7%"},
      {"molecule": "CCN(CC)C(=O)Cl", "activation": "-11.8%"}
    ]}
  ]
}
